Experimental data: PubChem BioAssay
Active and inactive are the calls of the source.

How the values were obtained:
[1] = optical density shifts of acrAB sulA E. coli – strain DRC41, OD650, 48 h, E. coli filamentation inducer project, primary screen (AID 1152); settings: higher = more signal, called active from +8 up or from −8 down;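 further: E. coli MC1000 strain DRC41 lacking acrAB efflux pump and sulA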
[2] = probe aLefty1 binding on compound microarray – biochemical, small-molecule microarray, 635/667 nm fluorescence, primary screen (AID 1153); settings: higher = more signal;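 further: score merges spot fluorescence with signal-to-noise ratio from the scanned slide images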
[3] = plasmodial surface anion channel blockers, osmotic lysis – cell-based, P. falciparum Indochina, OD700, 1 h, primary screen (AID 1154); settings: P. falciparum Indochina infected RBC osmotic lysis, higher = more signal, called active from +8 up or from −8 down
[4] = plasmodial surface anion channel blockers, osmotic lysis – cell-based, P. falciparum Indochina, OD700, 2 h, primary screen (AID 1155);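 further: lysis reports solute entry through the parasite surface anion channel PSAC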; settings: P. falciparum Indochina infected erythrocytes, higher = more signal, called active from +8 up or from −8 down
[5] = changes in parasitized red cell lysis, either direction – P. falciparum Indochina, OD700, 3 h, PSAC antagonist project, primary screen (AID 1156); settings: P. falciparum-infected erythrocytes, osmotic lysis, higher = more signal, called active from +8 up or from −8 down
[6] = plasmodial surface anion channel blockers, osmotic lysis – cell-based, P. falciparum Indochina, OD700, 18 h, primary screen (AID 1157); settings: P. falciparum Indochina infected erythrocytes, osmotic lysis OD700, 18 h; higher = more signal, called active from +8 up or from −8 down
[7] = S6 kinase pathway phospho-S6 level changes – cell-based, A549, cytoblot, luminescence, serum-stimulated, primary screen (AID 1158); settings: 5 h, higher = more signal;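 further: serum-stimulated A549 lung adenocarcinoma cells; signal is phosphorylated S6 detected by cytoblot immunostaining with HRP secondary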
[8] = target: NADPH oxidase 2 (Homo sapiens) (UniProt P04839); assay: compounds shifting NOX2 Amplex Red fluorescence – cell-based, HEK293-NOX2, PMA-stimulated, NOX inhibitor project, primary screen (AID 1159); settings: 45 min, higher = more signal, called active from +8 up or from −8 down; further: test concentration not given here
[9] = target: NADPH oxidase 4 (Homo sapiens) (UniProt Q9NPH5); assay: compounds shifting NOX4 Amplex Red fluorescence – cell-based, HEK293-NOX4, tetracycline-induced, NOX inhibitor project, primary screen (AID 1160); settings: HEK293-NOX4, Amplex Red H2O2 fluorescence, 45 min; higher = more signal, called active from +8 up or from −8 down
[10] = target: NADPH oxidase 5 (Homo sapiens) (UniProt Q96PH1); assay: compounds shifting NOX5 Amplex Red fluorescence – cell-based, HEK293-NOX5, NOX inhibitor project, primary screen (AID 1161); settings: HEK293-NOX5, ionomycin, 45 min, higher = more signal
[11] = compound effects on lung adenocarcinoma cell viability – A549, calcein-AM fluorescence, 48 h, basal, profiling panel (AID 1162); settings: higher = more signal; further: test concentration not given here
[12] = compound effects on differentiated 3T3-L1 adipocyte viability – cell-based, 3T3-L1 adipocytes, calcein-AM fluorescence, 48 h, basal, profiling panel (AID 1163); settings: 3T3-L1 adipocytes viability, higher = more signal; further: test concentration not given here
[13] = compound effects on hepatocellular carcinoma cell viability – HepG2, calcein-AM fluorescence, 48 h, basal, profiling panel (AID 1164); settings: higher = more signal; further: test concentration not given here
[14] = compound effects on multiple myeloma cell viability – MM1S, calcein-AM fluorescence, 48 h, basal, profiling panel (AID 1165); settings: higher = more signal;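 further: viability of MM1S multiple myeloma cells under basal unstimulated conditions; test concentration not given here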
[15] = calcein-AM signal in unstimulated myeloma cells – cell-based, calcein-AM fluorescence, 48 h, PK04 Diversity Set, profiling panel (AID 1166); settings: RPMI8226 myeloma viability, higher = more signal;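 further: cells grown under basal conditions without added stimulus; test concentration not given here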
[16] = JC-1 mitochondrial signal, unstimulated HepG2 cells – cell-based, JC-1 fluorescence, 24 h, 100 nL compound, profiling panel (AID 1167); settings: HepG2 mitochondrial potential, higher = more signal; further: test concentration not given here
[17] = JC-1 mitochondrial signal, unstimulated adipocytes – cell-based, JC-1 fluorescence, 3T3-L1 adipocytes, 24 h, 100 nL compound, profiling panel (AID 1168); settings: JC-1 mitochondrial fluorescence, higher = more signal, called active from +8 up or from −8 down; further: test concentration not given here
[18] = JC-1 mitochondrial signal, unstimulated myeloma cells – cell-based, JC-1 fluorescence, RPMI8226, 24 h, 100 nL compound, profiling panel (AID 1169); settings: JC-1 mitochondrial potential fluorescence, higher = more signal; further: test concentration not given here
[19] = JC-1 mitochondrial signal, unstimulated MM1S myeloma – cell-based, JC-1 fluorescence, 24 h, 100 nL compound, profiling panel (AID 1170); settings: MM1S mitochondrial potential, higher = more signal; further: test concentration not given here
[20] = resazurin metabolic signal in A549 cells – cell-based, resazurin fluorescence, 24 h, PK04 Diversity Set, profiling panel (AID 1171); settings: A549 viability, higher = more signal, called active from +8 up or from −8 down; further: test concentration not given here

Chain of NADPH oxidase 2 (Homo sapiens) (P04839 whole entry, looked up): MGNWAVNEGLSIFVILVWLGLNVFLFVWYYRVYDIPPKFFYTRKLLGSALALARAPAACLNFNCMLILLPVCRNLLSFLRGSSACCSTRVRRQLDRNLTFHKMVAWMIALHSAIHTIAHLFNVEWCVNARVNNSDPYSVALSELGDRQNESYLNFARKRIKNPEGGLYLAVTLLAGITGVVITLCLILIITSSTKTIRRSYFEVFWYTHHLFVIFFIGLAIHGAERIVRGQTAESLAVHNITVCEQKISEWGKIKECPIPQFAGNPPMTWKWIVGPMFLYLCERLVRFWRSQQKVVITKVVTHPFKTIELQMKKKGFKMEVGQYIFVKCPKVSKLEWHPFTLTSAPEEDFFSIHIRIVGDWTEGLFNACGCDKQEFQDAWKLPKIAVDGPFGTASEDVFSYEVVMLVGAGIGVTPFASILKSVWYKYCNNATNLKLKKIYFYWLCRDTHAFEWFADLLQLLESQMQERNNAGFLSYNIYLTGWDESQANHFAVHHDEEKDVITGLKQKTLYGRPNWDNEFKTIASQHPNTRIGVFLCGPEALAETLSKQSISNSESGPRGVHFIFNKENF
Chain of NADPH oxidase 4 (Homo sapiens) (Q9NPH5 whole entry, looked up): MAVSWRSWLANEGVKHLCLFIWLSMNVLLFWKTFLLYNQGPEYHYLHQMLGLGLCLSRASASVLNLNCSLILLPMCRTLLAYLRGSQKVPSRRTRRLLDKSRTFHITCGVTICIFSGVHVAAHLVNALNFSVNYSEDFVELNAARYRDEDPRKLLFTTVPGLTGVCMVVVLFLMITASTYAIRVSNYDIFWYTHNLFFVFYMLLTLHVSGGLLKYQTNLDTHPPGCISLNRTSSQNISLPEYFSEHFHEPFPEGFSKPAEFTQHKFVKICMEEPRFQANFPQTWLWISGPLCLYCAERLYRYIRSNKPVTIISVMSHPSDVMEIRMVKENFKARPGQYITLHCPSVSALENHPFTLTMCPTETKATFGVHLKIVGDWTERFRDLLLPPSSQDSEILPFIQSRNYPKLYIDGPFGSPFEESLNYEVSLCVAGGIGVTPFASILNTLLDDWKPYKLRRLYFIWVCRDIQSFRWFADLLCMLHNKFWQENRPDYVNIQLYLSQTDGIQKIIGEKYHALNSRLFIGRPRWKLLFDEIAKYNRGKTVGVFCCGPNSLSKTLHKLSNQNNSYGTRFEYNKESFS
Chain of NADPH oxidase 5 (Homo sapiens) (Q96PH1 whole entry, looked up): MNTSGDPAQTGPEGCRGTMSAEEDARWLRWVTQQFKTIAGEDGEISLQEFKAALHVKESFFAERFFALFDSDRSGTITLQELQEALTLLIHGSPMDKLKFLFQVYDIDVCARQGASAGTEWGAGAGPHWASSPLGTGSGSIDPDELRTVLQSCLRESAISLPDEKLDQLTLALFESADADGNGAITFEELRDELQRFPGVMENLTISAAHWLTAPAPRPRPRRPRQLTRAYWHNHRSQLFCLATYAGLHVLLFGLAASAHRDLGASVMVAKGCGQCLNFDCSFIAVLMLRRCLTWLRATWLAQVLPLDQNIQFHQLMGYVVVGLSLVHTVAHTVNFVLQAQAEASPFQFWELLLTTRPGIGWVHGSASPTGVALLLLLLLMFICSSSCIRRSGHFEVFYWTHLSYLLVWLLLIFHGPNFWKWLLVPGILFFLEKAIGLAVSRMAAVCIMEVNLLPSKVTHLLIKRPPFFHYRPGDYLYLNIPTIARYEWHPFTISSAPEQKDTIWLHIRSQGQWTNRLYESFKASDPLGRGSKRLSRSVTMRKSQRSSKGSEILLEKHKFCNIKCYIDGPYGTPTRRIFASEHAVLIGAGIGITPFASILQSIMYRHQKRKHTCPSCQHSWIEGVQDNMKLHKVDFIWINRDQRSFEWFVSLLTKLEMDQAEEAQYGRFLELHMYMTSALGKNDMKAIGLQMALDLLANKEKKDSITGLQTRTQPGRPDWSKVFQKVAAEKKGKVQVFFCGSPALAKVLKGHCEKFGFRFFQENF

| SMILES | z-score [1] | composite z-score [2] | z-score [3] | z-score [4] | z-score [5] | z-score [6] | z-score [7] | z-score [8] | z-score [9] | z-score [10] | z-score [11] | z-score [12] | z-score [13] | z-score [14] | z-score [15] | z-score [16] | z-score [17] | z-score [18] | z-score [19] | z-score [20] |
| --- | --- | --- | --- | --- | --- | --- | --- | --- | --- | --- | --- | --- | --- | --- | --- | --- | --- | --- | --- | --- |
| O=C(C=Cc1ccc2c(c1)OCO2)c1ccc(F)cc1 | -0.394 (inactive) | 0.0685 | 20.7 (active) | 3.22 (inactive) | -0.0309 (inactive) | 0.47 (inactive) | -0.41 | 1.75 (inactive) | -2 (inactive) | -1.56 | -0.182 | 0.867 | -0.358 | -3.26 | -3.41 | -0.698 | -0.211 (inactive) | -0.811 | -0.286 | 0.275 (inactive) |
| CCOC(=O)CCN1C(=O)[C@H]2[C@H]3[C@H](O)[C@H](O)CC(=NNC(=O)OCc4ccccc4)[C@@H]3CC[C@H]2C1=O | 0.809 (inactive) | -0.147 | 0.0026 (inactive) | -0.37 (inactive) | -0.371 (inactive) | -0.0393 (inactive) | 0.33 | -4.57 (inactive) | 0.0939 (inactive) | 0.181 | -0.0996 | 0.902 | 0.554 | 0.457 | -0.359 | -0.398 | -0.773 (inactive) | 0.279 | -0.614 | -0.744 (inactive) |
| CCOC(=O)NN=C1C[C@@H](O)[C@@H](O)[C@@H]2[C@@H]3C(=O)N(Cc4ccccc4)C(=O)[C@@H]3CC[C@H]12 | -0.356 (inactive) | -0.332 | 1.39 (inactive) | -0.673 (inactive) | -0.0654 (inactive) | -1.36 (inactive) | 0.577 | 1.15 (inactive) | 0.547 (inactive) | 0.0313 | 0.29 | 0.114 | -1.05 | 0.976 | -2 | 0.366 | 0.42 (inactive) | 0.334 | -0.68 | 0.939 (inactive) |
| COC(=O)[C@@H]1CC[C@H](C)[C@@H](c2ccc(C)cc2)N1C(=O)c1ccc(C=NO[C@@H](C)c2cn([C@H](CO)Cc3ccccc3)nn2)cc1 | 0.442 (inactive) | -0.0615 | 4.57 (inactive) | 1.12 (inactive) | 0.809 (inactive) | 0.907 (inactive) | 0.406 | -3.24 (inactive) | -1.13 (inactive) | -3.8 | 0.724 | -0.412 | -0.759 | -1.41 | -1.92 | -0.86 | 0.0596 (inactive) | -0.946 | -0.901 | -0.392 (inactive) |
| COC(=O)CC=C[C@@H](C)[C@@H](C=NO[C@H](C)c1cn([C@H](CO)Cc2ccccc2)nn1)NS(=O)(=O)c1ccc(C)cc1 | -0.0528 (inactive) | 0.173 | 2.17 (inactive) | 0.674 (inactive) | 0.605 (inactive) | 0.22 (inactive) | -1.07 | 0.679 (inactive) | 0.685 (inactive) | -0.0369 | -0.775 | -0.0125 | -0.647 | -0.0023 | -0.254 | -0.416 | -2.46 (inactive) | 0.696 | 0.571 | -0.102 (inactive) |
| COc1ccc(C#C[C@@H]2C=C[C@H](OC(C)=O)[C@@H](COC(C)=O)O2)cc1 | 0.381 (inactive) | -0.193 | 1.96 (inactive) | 0.141 (inactive) | -0.544 (inactive) | -0.0979 (inactive) | -0.394 | 1.38 (inactive) | 0.59 (inactive) | 0.89 | -0.142 | 0.49 | 0.419 | -3.54 | -2.65 | -1.52 | -0.197 (inactive) | -0.437 | -2.68 | -0.0296 (inactive) |
| COc1ccc(O[C@H]2C=C[C@@H](c3ccccc3)O[C@@H]2CON=C(C)CCC(=O)OC[C@H]2O[C@H](c3ccccc3)C=C[C@@H]2Oc2ccc(OC)cc2)cc1 | 0.274 (inactive) | 0.64 | 0.99 (inactive) | 0.328 (inactive) | 0.104 (inactive) | 0.464 (inactive) | -0.661 | -0.2 (inactive) | 0.988 (inactive) | -0.925 | -0.094 | -0.603 | -0.144 | -1.44 | -0.31 | 1.08 | 0.244 (inactive) | 0.534 | -0.492 | 0.305 (inactive) |
| CO[C@@H]1COC(=O)[C@H](CCSC)NC(=O)CC=C[C@@H](C)COC(=O)[C@H](C)NC(=O)CC=C[C@H]1C | 0.675 (inactive) | -0.231 | -0.0455 (inactive) | 0.327 (inactive) | 0.033 (inactive) | 0.353 (inactive) | 0.399 | -0.906 (inactive) | -0.0183 (inactive) | 0.0788 | 0.205 | 0.0719 | 0.677 | 0.174 | -0.0512 | 0.381 | -0.225 (inactive) | -0.226 | 2.32 | 0.767 (inactive) |
| CCOC(=O)[C@H](Cc1ccccc1)NC(=O)OC1CC(CCC2CC(CC)=NO2)OC2(CCCC(COC(=O)NCCC(C)C)O2)C1 (stereo not given in full) | -0.0799 (inactive) | -0.101 | 3.14 (inactive) | -0.0787 (inactive) | -0.648 (inactive) | -0.39 (inactive) | -0.459 | -0.405 (inactive) | 0.109 (inactive) | 1.04 | -0.0093 | -1.14 | -1.1 | -3.44 | -3.72 | -0.0294 | 0.513 (inactive) | -0.462 | -1.22 | 0.453 (inactive) |
